From PubChem BioAssay
Values joined by “and” are separate entries in the source; they are usually repeats but may differ in a detail not shown here. Equal entries are not always repeated. Records with an inconclusive call do not appear. Active and inactive are the calls of the source.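 How the source made its calls, unless noted: active means compounds lowering colon cancer cell viability after pretreatment blocking the GSK3B kinase; inactive means the rest.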 Where a SMILES comes first, the peptide text is derived from it. [ ]: non-standard residue; d: D form. The star is where a group is joined. Sta = CC(C)C[C@H](N)[C@@H](O)CC(=O)O; Isovaleryl = CC(C)CC(=O)*

Experiments:
[1] = P. berghei load reduction in hepatocytes – cell-based, HepG2, luciferase luminescence, HepG2 viability, primary screen (AID 624349; in the data active means parasite load remaining mostly below about 12%, no sharp cut-off; inactive means mostly above about 10%;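 further: 100% = mean of DMSO negative control wells on the same plate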); conditions: P. berghei liver stage in HepG2, luciferase luminescence, concentration not given here; parasite load remaining: stronger effect = lower value; viability: measured here: HepG2 viability without parasites
[2] = Wnt pathway potentiators raising nuclear beta-catenin – imaging, WNT3A-conditioned medium, mouse C2C12, NPC library, primary screen (AID 1117326; in the data active means nuclear beta-catenin stimulation mostly above about 4.2%, no sharp cut-off; inactive means mostly below about 10%; further: reference of the scale not given here); conditions: stronger effect = higher value
[3] = stimulators of insulin release from INS-1E, primary screen, cell-based, 5 mM glucose, NPC library (AID 1117329;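 active means compound raises insulin release from rat beta cells at 5 mM glucose, no numeric limit stated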; further: reference of the scale not given here); conditions: rat INS-1E insulin secretion, at 10 µM, stronger effect = higher value
[4] = growth inhibition of GSK3B-pretreated HCT116 cells – cell-based, CellTiter-Glo, 0.2 to 20 µM (AID 1117336); conditions: HCT116 viability after GSK3B inhibitor, at 20 µM, stronger effect = higher value
[5] = inhibition of endothelial tube formation, primary screen, imaging, VEGF stimulated, CD31 staining, tube area, NPC library (AID 1117340;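 active means compound that reduces growth-factor-driven endothelial tube area in a mixed cell culture, no cutoff stated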); conditions: VEGF-stimulated ADSC/ECFC co-culture, at 10 µM, stronger effect = higher value
[6] = GLP1 release stimulators, primary, NCI-H716, NPC library (AID 1117341;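 active means compound raises GLP1 secretion from the human gut endocrine cells, with no numeric limit stated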; further: reference of the scale not given here); conditions: NCI-H716 cells, at 10 µM, stronger effect = higher value
[7] = HCT116 colon cancer cell growth inhibition, primary screen, CellTiter-Glo luminescence, NPC library (AID 1117342;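 active means compounds that lower survival of HCT116 colon cancer cells in the luminescence readout, no numeric limit stated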); conditions: at 20 µM (top of the series)
[8] = reduced SW480 viability measured with CellTiter-Glo, NPC library, primary (AID 1117343;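 active means compounds that lower viability of the colon cancer cells in the luminescence readout, with no numeric limit stated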); conditions: CellTiter-Glo luminescence; at 20 µM (top of the series) unless noted
[9] = NPC library primary testing for decreased DLD-1 cell viability via CellTiter-Glo (AID 1117346;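 active means compounds that lower survival of DLD-1 colon cancer cells in the luminescence readout, no cutoff given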); conditions: DLD-1 viability, CellTiter-Glo luminescence; at 20 µM (top of the series)
[10] = viability loss in pontine glioma line – cell-based, SU-DIPG-XVII, MIPE5.0, CellTiter-Glo, qHTS, dose response (AID 1347060; cut-off not given, nearly all actives have AC50 up to about 26 µM); conditions: CellTiter-Glo ATP luminescence
[11] = viability loss in pontine glioma line – cell-based, SU-DIPG-XIII, MIPE4.0, CellTiter-Glo, qHTS, dose response (AID 1347061; cut-off not given, nearly all actives have AC50 up to about 37 µM;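 further: cells exposed to compound for 48 hours before readout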); conditions: CellTiter-Glo ATP luminescence
[12] = viability loss in pontine glioma line – cell-based, JHH-DIPG-1, MIPE4.0, CellTiter-Glo, qHTS, dose response (AID 1347062; cut-off not given, nearly all actives have AC50 up to about 27 µM); conditions: JHH-DIPG-1 viability, CellTiter-Glo ATP luminescence
[13] = growth inhibition of DIPG cells – cell-based, MIPE5.0 library, qHTS (AID 1347068; cut-off not given, nearly all actives have IC50 up to about 30 µM); conditions: SU-DIPG-XXV viability
[14] = viability loss with induced miR-34 in A549 – imaging, A549 dox-inducible miR-34, nuclei and caspase counts, primary screen (AID 1347080;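 active means compounds whose cell count with miR-34 switched on is under 0.7 times the count with it off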); conditions: A549 miR-34 inducible, Hoechst nuclei count, 48 h
[15] = MELAS cybrid and Rieske KO viability enhancers – cell-based, MELAS cybrids, Rieske KO mouse fibroblasts, CellTiter-Glo, primary screen (AID 1508586;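 active means mean z-score across replicates of 1.96 or higher in either the MELAS or the Rieske mutant cell line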;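 further: z relative to plate mean and SD of compound and empty wells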); conditions: low glucose
[16] = test system: Aerobactin synthetase IucA (Klebsiella pneumoniae); experiment: inhibition of K. pneumoniae IucA enzyme – biochemical, Tocris library, absorbance (AID 1345561; call rule not given here;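 further: 100% = enzyme without compound and 0% = no enzyme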); conditions: purified IucA enzyme assay, absorbance (OD) read-out; stronger effect = lower value;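 tested at 8 µM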
[17] = molecular target: NAD(+) hydrolase SARM1 (Homo sapiens) (UniProt Q6SZW1); experiment: blocking NAD cleavage by SARM1 SAM-TIR – cell lysate, NAD-Glo luminescence (AID 1508614;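 active means compound whose remaining NAD level is above about 45 nM, limit read from the data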); conditions: SAM-TIR HEK293T lysate NADase, at 1 µM, stronger effect = higher value
[18] = galactose survival enhancers in mitochondrial complex I cybrids – cell-based, galactose medium, ATP luminescence, primary screen (AID 1645843;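 active means z-score of at least 1.8 in each of two replicates, scored against plate mean and spread of sample wells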;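 further: positive z means more ATP and so rescue of galactose-driven cybrid death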); conditions: complex I mutant cybrid cells, 72 h, stronger effect = higher value
[19] = stronger effect = lower value, cell number ratio, induced over uninduced
[20] = measured here: relative caspase fold change +Dox/-Dox
[21] = measured here: total cells with miR-34 induction, stronger effect = lower value
[22] = measured here: total cells without miR-34 induction

Chain of NAD(+) hydrolase SARM1 (Homo sapiens) (Q6SZW1 whole entry, looked up): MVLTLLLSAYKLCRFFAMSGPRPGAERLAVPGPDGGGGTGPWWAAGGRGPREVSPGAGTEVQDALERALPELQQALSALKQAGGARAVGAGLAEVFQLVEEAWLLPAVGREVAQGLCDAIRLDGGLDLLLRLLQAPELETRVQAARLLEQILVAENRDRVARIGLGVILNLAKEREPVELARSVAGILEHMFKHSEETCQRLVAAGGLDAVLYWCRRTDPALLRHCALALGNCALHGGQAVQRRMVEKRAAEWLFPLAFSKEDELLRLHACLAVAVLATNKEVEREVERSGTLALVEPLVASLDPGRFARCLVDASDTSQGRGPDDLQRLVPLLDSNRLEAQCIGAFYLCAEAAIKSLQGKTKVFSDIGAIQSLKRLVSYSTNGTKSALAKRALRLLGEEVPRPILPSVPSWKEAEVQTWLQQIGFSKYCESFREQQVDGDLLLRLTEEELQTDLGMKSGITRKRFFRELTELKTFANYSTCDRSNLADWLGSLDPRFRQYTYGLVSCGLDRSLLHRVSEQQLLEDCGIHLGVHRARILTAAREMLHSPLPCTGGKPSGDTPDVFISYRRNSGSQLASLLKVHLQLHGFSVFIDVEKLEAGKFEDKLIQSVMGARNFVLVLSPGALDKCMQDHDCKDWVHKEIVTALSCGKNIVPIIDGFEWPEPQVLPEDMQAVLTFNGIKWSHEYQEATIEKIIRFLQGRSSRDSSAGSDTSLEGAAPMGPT

CC(C)CC(=O)N[C@H](C(=O)N[C@H](C(=O)N[C@@H](CC(C)C)[C@@H](O)CC(=O)N[C@@H](C)C(=O)N[C@@H](CC(C)C)[C@@H](O)CC(=O)O)C(C)C)C(C)C (Isovaleryl-VV[Sta]A[Sta]-OH)
inactive: parasite load remaining [1] 101% | nuclear beta-catenin stimulation ([2]; at 10 µM) -1.6% | insulin secretion stimulation [3] 4.9% | viability decrease [4] -3.4% | tube area decrease [5] -25.1% | GLP1 secretion stimulation [6] 0.5% | inhibition of viability [7] 4% | viability decrease (inhibition) [8] -0.3% | outcome [10] | outcome [11] | outcome [12] | outcome [13] | fold change [14, 19] 0.91 and 1.02 | z-score ([15]; MELAS cybrid survival, CellTiter-Glo 48 h, stronger effect = higher value) -1.11
102%: viability [1]
-0.3%: nuclear beta-catenin stimulation ([2]; stimulation, at 2 µM)
-0.328: z-score ([15]; Rieske KO mouse fibroblast survival, CellTiter-Glo 72 h)
1.28 and 1.09: fold change [14, 20]
7720 and 5130: cell count [14, 21]
active: viability decrease (inhibition) [9] 13%
8480 and 5040: cell count [14, 22]

CCCCCCCCCCCCCCCC(=O)NCCO
inactive: nuclear beta-catenin stimulation ([2]; at 10 µM) 2.2% | insulin secretion stimulation [3] 4.7% | viability decrease [4] -7.4% | tube area decrease [5] -5.7% | GLP1 secretion stimulation [6] -1.8% | inhibition of viability [7] 1.3% | viability decrease (inhibition) [8] -42.2% | viability decrease (inhibition) [9] -11.2% | remaining activity [16] 113% | remaining NAD [17] 10 nM | z-score [18] 0.05
8.9%: nuclear beta-catenin stimulation ([2]; stimulation, at 2 µM)

O=C(O)C(=O)Nc1cccc(-c2nn[nH]n2)c1
inactive: nuclear beta-catenin stimulation ([2]; at 10 µM) 1.3% | insulin secretion stimulation [3] 4% | viability decrease [4] 19.5% | tube area decrease [5] 0.4% | GLP1 secretion stimulation [6] -3.2% | inhibition of viability [7] -2.9% | viability decrease (inhibition) [8] 32.2% | viability decrease (inhibition) [9] 9.1% | outcome [10] | outcome [11] | outcome [12] | outcome [13]
1.9%: nuclear beta-catenin stimulation ([2]; stimulation, at 2 µM)

CN1CC(=O)N/C1=N/C(=O)Nc1cccc(Cl)c1
8750: cell count [14, 21]
inactive: nuclear beta-catenin stimulation ([2]; at 10 µM) 0.5% | insulin secretion stimulation [3] -2.5% | viability decrease [4] -6.65% | tube area decrease [5] -5.1% | GLP1 secretion stimulation [6] 4.2% | inhibition of viability [7] -16.7% | viability decrease (inhibition) [8] 45.2% | viability decrease (inhibition) [9] 3.8% | remaining activity [16] 109% | fold change [14, 19] 0.899 | z-score [18] 0.46
1.49: fold change [14, 20]
-0.6%: nuclear beta-catenin stimulation ([2]; stimulation, at 2 µM)
9740: cell count [14, 22]

CCOC(=O)[C@H](CCc1ccccc1)N[C@@H](C)C(=O)N1Cc2cc(OC)c(OC)cc2C[C@H]1C(=O)O
7700: cell count [14, 21]
8220: cell count [14, 22]
1.6%: nuclear beta-catenin stimulation ([2]; stimulation, at 2 µM)
active: tube area decrease [5] 78.4%
1.79: fold change [14, 20]
inactive: nuclear beta-catenin stimulation ([2]; at 10 µM) -0.5% | insulin secretion stimulation [3] 0.3% | viability decrease [4] -1.4% | GLP1 secretion stimulation [6] 0.3% | inhibition of viability [7] 6.7% | viability decrease (inhibition) [8] -2.3% | viability decrease (inhibition) [9] 3.7% | remaining activity [16] 110% | fold change [14, 19] 0.937 | z-score [18] -0.04
